Measurements taken from the supplement of paper PMC10849652.
Targets with a hit are over-represented here; the source holds about 7,900 in all. About 0.6% of all pairs of compound and target were hits. Unmarked numbers belong to inactive results.

How the values were obtained:
Assay in all cases: log2 fold change, soluble protein after heating vs DMSO (PISA); higher = thermal stabilisation; K562 cells, 10 uM, 30 min; active = over 0.2 and 3.5 SD of the protein, either way, in both replicates (recomputed)
[1] = compound: C/C(=N\NC(=O)C1=CC(=CC=C1)S(=O)(=O)N2CCOCC2)/C3=C(C=CC(=C3)Cl)O
In short: (§1)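 Quantification of soluble protein used TMTpro 16plex LC-MS/MS, with channel sums equalised. Samples were the supernatant after 21,000xg for 90 min of pooled aliquots from K562 cells (2×10^6 cells/mL) treated with 10 μM compound for 30 min, heated for 3 min over 48°C-58°C, and extracted in PBS with 0.5% NP-40 at 4°C. Values, from duplicates, describe thermal stability against control samples on a log2 fold-change scale.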

[2] = compound: C1=CC(=C(C=C1Cl)C2=NC3=NC=CN=C3C(=N2)NC4=CC=NC=C4)F
In short: as §1

[3] = compound: C1=CC2=C(C=CC(=C2)/C=C\3/C(=O)NC(=NCC4=CC=CS4)S3)N=C1
In short: as §1

[4] = compound: C1=CC=C2C(=C1)C3=NNC4=CC=CC(=C43)C2=O
In short: as §1

[5] = compound: C1CCN(C1)C(=O)NC2=CC=CC(=C2)NC3=NC=C(C(=N3)NCCC4=CN=CN4)Br
In short: as §1

[6] = compound: C1CN(CCC1(CC2=CC=C(C=C2)Cl)N)C3=NC=NC4=C3C=CN4
In short: as §1

[7] = compound: C#Cc1cccc(Nc2ncnc3cc(OCCOC)c(OCCOC)cc23)c1 [erlotinib]
In short: as §1

[8] = compound: C1=CC(=CC=C1C2=NC3=C(N2)C=C(C=C3)C(=O)N)OC4=CC=C(C=C4)Cl
In short: as §1

[9] = compound: C1=CC=C(C=C1)C2=NC(=C(N2)C3=CC=NC=C3)C4=CC(=C(C=C4)Cl)O
In short: as §1

[10] = compound: C1=CC2=NC=CN=C2C=C1/C=C/3\C(=O)NC(=O)S3
In short: as §1

Sequence of UniProt P55210 (P55210 whole entry, looked up): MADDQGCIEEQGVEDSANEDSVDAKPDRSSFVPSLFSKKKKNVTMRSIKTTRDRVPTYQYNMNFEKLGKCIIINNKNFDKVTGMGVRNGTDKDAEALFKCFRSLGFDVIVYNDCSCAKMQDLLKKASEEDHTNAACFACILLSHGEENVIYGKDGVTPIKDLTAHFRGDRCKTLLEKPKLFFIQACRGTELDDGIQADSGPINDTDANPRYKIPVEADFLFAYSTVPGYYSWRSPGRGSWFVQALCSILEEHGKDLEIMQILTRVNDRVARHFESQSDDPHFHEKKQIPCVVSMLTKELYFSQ
Sequence of UniProt P51795 (P51795 whole entry, looked up): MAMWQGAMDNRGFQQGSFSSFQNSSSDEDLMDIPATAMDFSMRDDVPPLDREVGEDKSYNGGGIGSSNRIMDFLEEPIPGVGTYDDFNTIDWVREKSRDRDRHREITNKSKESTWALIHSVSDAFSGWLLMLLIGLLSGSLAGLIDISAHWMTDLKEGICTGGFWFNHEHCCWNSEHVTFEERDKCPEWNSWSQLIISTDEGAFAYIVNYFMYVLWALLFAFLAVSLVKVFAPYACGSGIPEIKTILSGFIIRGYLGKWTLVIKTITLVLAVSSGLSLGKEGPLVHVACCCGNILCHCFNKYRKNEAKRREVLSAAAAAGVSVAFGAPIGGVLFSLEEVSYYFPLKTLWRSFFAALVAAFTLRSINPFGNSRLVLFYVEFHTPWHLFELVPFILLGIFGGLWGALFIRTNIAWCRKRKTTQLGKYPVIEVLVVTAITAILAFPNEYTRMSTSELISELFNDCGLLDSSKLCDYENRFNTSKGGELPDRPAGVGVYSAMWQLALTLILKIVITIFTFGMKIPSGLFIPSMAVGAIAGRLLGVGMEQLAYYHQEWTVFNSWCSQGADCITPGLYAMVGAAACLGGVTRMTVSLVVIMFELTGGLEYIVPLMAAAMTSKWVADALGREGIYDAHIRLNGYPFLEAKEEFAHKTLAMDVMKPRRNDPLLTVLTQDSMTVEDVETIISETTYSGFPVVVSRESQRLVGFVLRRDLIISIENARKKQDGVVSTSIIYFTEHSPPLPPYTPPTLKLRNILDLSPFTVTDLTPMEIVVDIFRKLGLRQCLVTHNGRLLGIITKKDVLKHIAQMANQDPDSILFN
Sequence of UniProt O60583 (O60583 whole entry, looked up): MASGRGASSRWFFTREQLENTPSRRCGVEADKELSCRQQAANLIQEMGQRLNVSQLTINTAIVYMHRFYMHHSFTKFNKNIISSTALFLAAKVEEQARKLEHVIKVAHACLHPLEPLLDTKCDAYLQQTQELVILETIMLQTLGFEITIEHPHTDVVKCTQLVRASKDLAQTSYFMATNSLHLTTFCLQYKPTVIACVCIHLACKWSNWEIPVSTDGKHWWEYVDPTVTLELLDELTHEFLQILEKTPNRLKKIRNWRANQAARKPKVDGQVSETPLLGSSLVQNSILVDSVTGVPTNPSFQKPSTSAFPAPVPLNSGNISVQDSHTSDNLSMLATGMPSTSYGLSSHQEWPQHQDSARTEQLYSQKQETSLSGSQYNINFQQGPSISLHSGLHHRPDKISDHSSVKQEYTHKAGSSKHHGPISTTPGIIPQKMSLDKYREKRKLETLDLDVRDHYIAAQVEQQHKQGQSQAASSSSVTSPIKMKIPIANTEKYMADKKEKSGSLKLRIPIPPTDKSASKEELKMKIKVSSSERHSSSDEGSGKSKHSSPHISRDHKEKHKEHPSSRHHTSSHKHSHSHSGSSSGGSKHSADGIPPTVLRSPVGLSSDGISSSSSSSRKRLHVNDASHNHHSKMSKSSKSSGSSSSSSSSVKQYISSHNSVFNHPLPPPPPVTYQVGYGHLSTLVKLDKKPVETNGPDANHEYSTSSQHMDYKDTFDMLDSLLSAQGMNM
Sequence of UniProt Q6UUV7 (Q6UUV7 whole entry, looked up): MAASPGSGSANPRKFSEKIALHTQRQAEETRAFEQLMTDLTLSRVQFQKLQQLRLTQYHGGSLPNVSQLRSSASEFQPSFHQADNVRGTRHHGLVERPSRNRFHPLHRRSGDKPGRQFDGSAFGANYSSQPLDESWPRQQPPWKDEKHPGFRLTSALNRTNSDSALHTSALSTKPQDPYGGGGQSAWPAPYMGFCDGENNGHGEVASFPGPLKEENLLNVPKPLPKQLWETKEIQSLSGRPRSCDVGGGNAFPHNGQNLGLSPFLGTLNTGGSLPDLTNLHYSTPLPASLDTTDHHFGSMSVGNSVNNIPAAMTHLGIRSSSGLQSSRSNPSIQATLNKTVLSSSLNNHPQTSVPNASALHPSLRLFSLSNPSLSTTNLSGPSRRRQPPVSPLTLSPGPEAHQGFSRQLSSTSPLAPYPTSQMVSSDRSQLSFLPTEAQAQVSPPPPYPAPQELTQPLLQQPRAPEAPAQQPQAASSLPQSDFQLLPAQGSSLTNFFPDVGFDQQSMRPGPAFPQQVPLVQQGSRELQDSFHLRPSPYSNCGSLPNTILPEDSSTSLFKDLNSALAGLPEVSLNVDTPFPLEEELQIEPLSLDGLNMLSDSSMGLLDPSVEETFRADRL
Sequence of UniProt Q96GV9 (Q96GV9 whole entry, looked up): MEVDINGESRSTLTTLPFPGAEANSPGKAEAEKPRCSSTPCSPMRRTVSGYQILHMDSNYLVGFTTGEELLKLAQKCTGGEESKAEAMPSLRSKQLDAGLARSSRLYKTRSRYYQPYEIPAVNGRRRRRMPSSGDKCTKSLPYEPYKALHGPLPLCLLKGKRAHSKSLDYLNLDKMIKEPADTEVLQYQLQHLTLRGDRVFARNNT
Sequence of UniProt Q9BSQ5 (Q9BSQ5 whole entry, looked up): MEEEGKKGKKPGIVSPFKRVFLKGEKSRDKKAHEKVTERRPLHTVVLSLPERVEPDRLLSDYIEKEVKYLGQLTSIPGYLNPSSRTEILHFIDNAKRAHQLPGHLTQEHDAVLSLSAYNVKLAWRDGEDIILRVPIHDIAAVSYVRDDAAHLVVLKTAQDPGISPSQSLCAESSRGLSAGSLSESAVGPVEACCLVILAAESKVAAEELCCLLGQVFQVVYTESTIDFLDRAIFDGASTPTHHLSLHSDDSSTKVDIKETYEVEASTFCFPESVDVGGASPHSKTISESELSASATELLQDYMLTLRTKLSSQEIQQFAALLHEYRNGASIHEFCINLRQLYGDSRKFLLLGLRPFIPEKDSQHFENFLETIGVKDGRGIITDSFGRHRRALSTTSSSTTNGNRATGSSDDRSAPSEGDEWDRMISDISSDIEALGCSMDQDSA
Sequence of UniProt Q2TAC2 (Q2TAC2 whole entry, looked up): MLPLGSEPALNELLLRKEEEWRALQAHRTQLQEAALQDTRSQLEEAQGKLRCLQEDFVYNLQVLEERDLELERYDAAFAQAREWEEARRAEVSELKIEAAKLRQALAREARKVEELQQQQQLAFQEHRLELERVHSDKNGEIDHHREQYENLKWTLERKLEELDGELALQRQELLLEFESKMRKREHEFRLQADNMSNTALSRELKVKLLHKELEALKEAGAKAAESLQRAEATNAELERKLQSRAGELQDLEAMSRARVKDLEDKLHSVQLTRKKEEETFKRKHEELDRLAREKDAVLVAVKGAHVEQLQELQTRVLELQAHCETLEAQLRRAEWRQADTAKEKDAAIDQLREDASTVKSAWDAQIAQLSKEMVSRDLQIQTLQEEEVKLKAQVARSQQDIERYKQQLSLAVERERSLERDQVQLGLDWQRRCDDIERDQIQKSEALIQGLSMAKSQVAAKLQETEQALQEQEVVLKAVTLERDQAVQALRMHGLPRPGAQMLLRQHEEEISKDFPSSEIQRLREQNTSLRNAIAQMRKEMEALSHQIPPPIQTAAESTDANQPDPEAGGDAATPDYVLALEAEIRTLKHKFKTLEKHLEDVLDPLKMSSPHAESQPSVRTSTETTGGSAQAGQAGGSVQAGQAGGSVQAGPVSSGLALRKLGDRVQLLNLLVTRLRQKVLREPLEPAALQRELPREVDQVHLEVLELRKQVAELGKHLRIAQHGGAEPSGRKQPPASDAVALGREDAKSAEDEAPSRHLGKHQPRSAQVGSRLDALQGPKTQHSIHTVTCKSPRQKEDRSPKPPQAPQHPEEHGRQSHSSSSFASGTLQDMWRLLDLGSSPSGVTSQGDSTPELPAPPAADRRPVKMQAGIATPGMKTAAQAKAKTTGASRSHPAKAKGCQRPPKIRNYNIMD
Sequence of UniProt O14936 (O14936 whole entry, looked up): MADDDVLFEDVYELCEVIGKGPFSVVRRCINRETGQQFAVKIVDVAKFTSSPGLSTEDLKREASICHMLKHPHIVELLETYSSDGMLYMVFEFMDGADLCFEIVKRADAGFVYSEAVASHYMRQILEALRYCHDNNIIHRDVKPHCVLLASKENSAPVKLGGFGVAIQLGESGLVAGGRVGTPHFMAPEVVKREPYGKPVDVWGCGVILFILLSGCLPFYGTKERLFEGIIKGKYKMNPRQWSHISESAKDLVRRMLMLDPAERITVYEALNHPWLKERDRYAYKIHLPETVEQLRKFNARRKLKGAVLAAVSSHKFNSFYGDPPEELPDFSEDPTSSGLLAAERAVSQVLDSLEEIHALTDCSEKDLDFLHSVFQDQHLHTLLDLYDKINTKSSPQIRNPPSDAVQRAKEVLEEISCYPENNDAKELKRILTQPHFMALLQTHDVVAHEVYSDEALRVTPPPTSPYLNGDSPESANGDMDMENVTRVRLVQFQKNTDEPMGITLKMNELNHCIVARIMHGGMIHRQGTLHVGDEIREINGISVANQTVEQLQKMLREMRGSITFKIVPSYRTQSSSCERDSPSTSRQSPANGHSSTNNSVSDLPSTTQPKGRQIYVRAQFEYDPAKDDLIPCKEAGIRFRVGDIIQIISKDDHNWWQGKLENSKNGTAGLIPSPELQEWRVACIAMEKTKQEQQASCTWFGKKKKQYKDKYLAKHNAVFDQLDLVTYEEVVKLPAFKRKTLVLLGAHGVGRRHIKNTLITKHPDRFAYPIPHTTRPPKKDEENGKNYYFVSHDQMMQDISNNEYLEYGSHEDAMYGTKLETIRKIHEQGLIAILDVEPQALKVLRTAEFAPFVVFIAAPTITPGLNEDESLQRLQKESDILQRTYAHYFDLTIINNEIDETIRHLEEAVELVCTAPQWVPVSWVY

Row | Target | log2 fold change [1] | log2 fold change [2] | log2 fold change [3] | log2 fold change [4] | log2 fold change [5] | log2 fold change [6] | log2 fold change [7] | log2 fold change [8] | log2 fold change [9] | log2 fold change [10]
1 | C5orf30 (UniProt Q96GV9) | 0.267 | -0.056 | 0.062 | -0.347 | 0.01 | 0.128 |  |  |  | 
2 | CNRIP1 (UniProt Q96F85) |  | 0.045 |  |  |  |  | -0.065 | 0.045 | -0.115 | 
3 | CARD9 (UniProt Q9H257) | 0.211 |  | -0.184 | -0.058 |  |  | -0.173 | 0.056 | 0.129 | 
4 | C6orf120 (UniProt Q7Z4R8) |  |  |  |  | 0.005 | 0.028 | -0.2 | 0.134 | -0.009 | -0.003
5 | CCDC187, A0A1W2PQX5 | -0.124 | -0.079 | 0.169 | 0.013 |  |  |  |  | -0.055 | 
6 | COMMD1 (UniProt Q8N668) |  | -0.241 |  |  | 0.037 | -0.083 | -0.136 | 0.15 | 0.066 | -0.088
7 | CASP10 isoform 4 (UniProt Q92851) | 0.138 | 0.026 | 0.124 | -0.04 | -0.13 | -0.21 |  |  | 0.051 | -0.046
8 | CFAP47 (UniProt Q6ZTR5) | -0.734 (active) | 0.053 | 0.355 | 0.132 |  |  |  |  |  | -0.123
9 | CS (UniProt F8VU34) |  |  |  |  |  |  |  |  |  | 0.06
10 | CAD (UniProt H7BZB3) | -0.061 |  | 0.242 | -0.058 |  |  |  |  |  | 
11 | CASP9 (UniProt P55211) | 0.059 | -0.016 | -0.049 | 0.048 | -0.054 | -0.218 |  |  | -0.02 | 
12 | CA1 (UniProt E5RIF9) |  | 0.096 |  |  | 0.014 | -0.453 |  |  |  | 0.135
13 | CLINT1 (UniProt Q14677) | -0.106 | -0.12 | -0.176 | 0.031 | -0.097 | -0.057 |  |  |  | 0.035
14 | CD68 (UniProt P34810) |  |  |  |  |  |  | -0.13 | 0.022 |  | 0.094
15 | CASP7 isoform 3 (UniProt P55210) |  | -0.105 |  |  |  |  | 0.133 | 0.217 |  | 0.118
16 | CRLS1 (UniProt Q9UJA2) |  |  |  |  | -0.019 | 0.074 | -0.034 | 0.019 |  | 
17 | CCNL1 (UniProt Q9UK58) |  |  |  |  |  |  | -0.001 | 0.094 |  | 

Row | Target | log2 fold change [1] | log2 fold change [2] | log2 fold change [3] | log2 fold change [4] | log2 fold change [5] | log2 fold change [6] | log2 fold change [7] | log2 fold change [8] | log2 fold change [9] | log2 fold change [10]
18 | CLCN5 isoform 2 (UniProt P51795) |  |  |  |  | -0.098 | -0.011 | -0.009 | 0.064 | 0.125 | 
19 | CRMP1 isoform 2 (UniProt Q14194) | -0.273 |  | 0.101 | -0.037 | 0.088 | -0.014 | -0.1 | 0.009 |  | -0.011
20 | CFAP58 (UniProt Q5T655) |  |  |  |  |  |  |  |  | 0.047 | 
21 | CCM2 isoform 2 (UniProt Q9BSQ5) |  | -0.042 |  |  | 0.09 | 0.16 | 0.142 | 0.035 | 0.013 | 0.083
22 | CLN3 (UniProt Q13286) |  | 0.025 |  |  | 0.055 | 0.026 | 0 | 0.162 | -0.05 | 0.117
23 | CLPTM1L (UniProt G5E9Z2) | 0.109 | 0.492 | -0.139 | 0.174 | 0.145 | 0.272 |  |  |  | 0.284
24 | CNN1 (UniProt P51911) | 0.062 | 0.055 | 0.063 | 0.041 | -0.129 | 0.118 |  |  |  | 
25 | CCDC167 (UniProt Q9P0B6) |  | 0.008 |  |  | 0.054 | 0.224 | 0.068 | -0.041 | 0.072 | 0.054
26 | COMMD3-BMI1 (UniProt R4GMX3) | -0.043 | -0.051 | 0.077 | -0.169 | -0.191 | 0.095 |  |  |  | 
27 | CCDC57 (UniProt Q2TAC2) |  | 0.031 |  |  | 0.012 | 0.026 | 0.044 | -0.051 | 0.003 | -0.021
28 | CCNT2 (UniProt O60583) | 0 | -0.105 | -0.029 | -0.08 | -0.176 | -0.027 |  |  | -0.025 | 
29 | CSNK1A1 isoform 3 (UniProt P48729) |  |  |  |  |  |  |  |  |  | 0.111
30 | CPNE5 (UniProt Q9HCH3) |  |  |  |  | 0.087 | -0.879 (active) | 0.074 | -0.175 |  | 
31 | CRTC3 (UniProt Q6UUV7) |  | 0.04 |  |  | 0.02 | 0.075 |  |  | -0.146 | 0.094
32 | CHPT1 (UniProt Q8WUD6) | 0.181 | 0.24 | 0.078 | -0.024 | -0.004 | 0.01 |  |  | 0 | 
33 | COPS3 isoform 2 (UniProt Q9UNS2) | -0.24 | -0.075 | 0.214 | -0.126 | 0.176 | -0.052 |  |  | -0.568 | -0.125
34 | CASK (UniProt O14936) | -0.07 |  | 0.038 | -0.136 |  |  | -0.018 | 0.01 |  | 
